Test results from PubChem BioAssay (NCATS).
Several values for one entry are separate records, joined by “and”; a condition that tells them apart may be missing. Equal values may be shown once. A number with no mark means an inactive call. Inconclusive results are not listed. A call without a number means that no potency is given here. Activity calls are given as the source filed them. Unless noted, the call rests on the fitted dose curve; in most records, active means well fitted curve in the direction sought with a large enough effect; inconclusive means small, poorly fitted or top-dose-only effect, or another doubt; inactive means no such curve, though single readings can be large; an effect the other way counts as inactive or inconclusive.

Assays:
[1] = target: Tyrosine-protein kinase Yes (Homo sapiens) (UniProt P07947); test: qHTS for small molecule inhibitors of Yes1 kinase: Primary Screen (AID 686947); further: nearly all actives have a fitted effect of over 60% in size; further: potency means the concentration at half of the fitted maximal effect
Chain of Tyrosine-protein kinase Yes (Homo sapiens) (P07947 whole entry, looked up): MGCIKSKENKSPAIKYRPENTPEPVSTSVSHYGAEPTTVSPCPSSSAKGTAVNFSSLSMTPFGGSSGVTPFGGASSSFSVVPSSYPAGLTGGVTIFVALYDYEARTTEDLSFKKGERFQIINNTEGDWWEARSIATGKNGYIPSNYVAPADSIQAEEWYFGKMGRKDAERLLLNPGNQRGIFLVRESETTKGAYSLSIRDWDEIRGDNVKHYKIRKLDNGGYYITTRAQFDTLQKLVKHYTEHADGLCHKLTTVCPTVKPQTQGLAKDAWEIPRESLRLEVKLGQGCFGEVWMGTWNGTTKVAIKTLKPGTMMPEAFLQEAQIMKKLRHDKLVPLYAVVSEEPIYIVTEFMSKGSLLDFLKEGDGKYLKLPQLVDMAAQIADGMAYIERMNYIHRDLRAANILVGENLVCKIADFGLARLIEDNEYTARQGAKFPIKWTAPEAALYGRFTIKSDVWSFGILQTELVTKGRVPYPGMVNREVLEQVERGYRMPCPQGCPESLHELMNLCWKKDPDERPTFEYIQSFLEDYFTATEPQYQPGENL
Outline: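 Yes1 (4 nM) preincubated 20 min with compound, then 60 min room-temperature reaction with 0.1 mM ATP and 0.3 mg/mL poly(E4Y) in pH 7.5 Tris, 10 mM MgCl2. ADP measured by ADP-Glo luminescence, normalised to enzyme/no-enzyme controls.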

[2] = qHTS for small molecule inhibitors of Yes1 kinase: Counter Assay (AID 686950);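 further: no kinase present so only ADP-Glo detection of a fixed ADP amount is tested; luminescence from ADP-Glo reporting ADP in a fixed ATP and ADP mixture; series mostly up to about 77 µM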
Outline: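 Enzyme-free ADP-Glo interference check: compounds were preincubated 20 min in buffer, then an ATP/ADP mix (0.08 mM ATP, 0.02 mM ADP final) was added for 60 min at room temperature before two-step ADP-Glo luminescence detection.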

[3] = qHTS assay for small molecule activators of the nuclear factor-kappa B (NF-kB) signaling pathway (AID 651749; active means well fitted activation curve with a large enough effect in the signal ratio; the % refers to the signal ratio; further: series mostly up to about 77 µM); conditions: NF-kB-bla ME-180 cells, beta-lactamase FRET ratio, 16 h; active compounds read high
Outline: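 Screening used 2,000 ME-180 reporter cells per well exposed to pinned compound (23 nL) or DMSO; after 16 hr at 37C, beta-lactamase expression under NF-kB control was assessed through FRET.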

[4] = qHTS assay for environmental chemicals that activate the Aryl hydrocarbon Receptor (AhR) signaling pathway (AID 651777); conditions: 1A2-DRE human hepatoma cells, luciferase, 24 h; active compounds read high; further: nearly all actives have a fitted effect of over 15% in size
Outline: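 Human hepatoma 1A2-DRE cells, stably carrying a dioxin response element and CYP1A2 promoter driving luciferase, were exposed to compounds for 24 hr at 37 C and 5% CO2. Luciferase signal was then read after 30 min One-Glo at room temperature.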

[5] = target: Peroxisome proliferator-activated receptor alpha (Homo sapiens) (UniProt Q07869); test: qHTS assay for small molecule agonists of the peroxisome proliferator-activated receptor alpha (PPARalpha) signaling pathway (AID 651778); conditions: PathHunter PPARalpha complementation, chemiluminescence, 6 h; active compounds read high
Chain of Peroxisome proliferator-activated receptor alpha (Homo sapiens) (Q07869 whole entry, looked up): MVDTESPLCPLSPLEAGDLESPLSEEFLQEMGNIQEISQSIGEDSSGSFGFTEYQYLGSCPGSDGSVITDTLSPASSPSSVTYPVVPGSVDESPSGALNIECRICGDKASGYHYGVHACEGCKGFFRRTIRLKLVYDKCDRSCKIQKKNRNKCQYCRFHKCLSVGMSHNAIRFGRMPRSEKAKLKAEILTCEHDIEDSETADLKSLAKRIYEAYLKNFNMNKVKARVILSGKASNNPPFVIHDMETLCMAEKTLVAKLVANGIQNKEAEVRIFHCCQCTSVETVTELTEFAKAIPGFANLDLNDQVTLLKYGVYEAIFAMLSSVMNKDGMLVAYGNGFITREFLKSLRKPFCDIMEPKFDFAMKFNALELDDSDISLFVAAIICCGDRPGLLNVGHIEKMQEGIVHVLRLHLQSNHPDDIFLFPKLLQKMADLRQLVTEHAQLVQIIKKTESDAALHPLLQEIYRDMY
Outline: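 Cells plated at 2,000/well and held overnight at 37 C, 5% CO2, then compound added by pin tool for 6 hr; after PathHunter detection reagent and 60 min at room temperature, chemiluminescence from enzyme complementation was read.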

[6] = target: Arylsulfatase A (Homo sapiens) (UniProt P15289); test: qHTS screen for enhancers of Arylsulfatase A (ASA1): LOPAC Validation Assay (AID 720538); conditions: outcome: dose series up to 57.5 µM
Chain of Arylsulfatase A (Homo sapiens) (P15289 whole entry, looked up): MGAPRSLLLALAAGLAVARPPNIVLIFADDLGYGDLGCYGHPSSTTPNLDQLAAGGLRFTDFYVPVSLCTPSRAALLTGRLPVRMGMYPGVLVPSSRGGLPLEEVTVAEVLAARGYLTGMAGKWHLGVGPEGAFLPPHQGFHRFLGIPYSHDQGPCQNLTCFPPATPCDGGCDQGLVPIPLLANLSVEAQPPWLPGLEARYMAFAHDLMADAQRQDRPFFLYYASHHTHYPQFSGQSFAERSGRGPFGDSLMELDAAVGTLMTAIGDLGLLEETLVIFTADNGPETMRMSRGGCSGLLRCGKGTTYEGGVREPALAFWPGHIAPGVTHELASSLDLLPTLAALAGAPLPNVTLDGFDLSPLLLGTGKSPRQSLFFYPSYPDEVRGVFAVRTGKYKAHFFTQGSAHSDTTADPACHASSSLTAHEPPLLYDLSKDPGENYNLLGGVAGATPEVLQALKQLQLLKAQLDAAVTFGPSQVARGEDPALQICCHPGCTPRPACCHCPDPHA
Outline: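 Cell-based enhancement test: residual ASA activity in SV40-transformed I179S patient fibroblasts is measured by pNCS turnover (0.5mM final, 14h, room temperature) following 48h compound incubation; higher fluorescence indicates activation.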

[7] = qHTS for compounds that reverse cellular toxicity of Amyloid beta (A-beta) peptide in yeast: LOPAC Validation Assay (AID 720559)
Outline: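 Here, A-beta-toxic yeast grow with test compounds at 30 C for 48 hr before optical density at 600 nm is recorded; data are normalized against DMSO and the FeCl3-clioquinol control.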

[8] = qHTS for Activators of Parkin Expression: LOPAC Validation Assay (NLuc Reporter) (AID 720572)
Outline: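 Neuronal line stably carrying a FLuc/NLuc coincidence reporter under the Parkin promoter, seeded 24 h, then dosed in 7-point series for 24 h at 37 C. NLuc luminescence read after FLuc; normalized to DMSO and positive control (100%).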

[9] = qHTS for Activators of Parkin Expression: LOPAC Validation Assay (FLuc Reporter) (AID 720573)
Outline: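 Readout is FLuc luminescence from neuronal reporter cells (Parkin promoter, FLuc plus NLuc) after 24 h compound exposure in dose response. Values normalized to neutral DMSO and positive-control compounds.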

[10] = qHTS assay for small molecule agonists of the antioxidant response element (ARE) signaling pathway measured by Nrf2-dependant transcriptional activity (AID 720636; active means well fitted curve in the direction sought with a large enough effect in the repeat runs; an effect the other way counts as inactive or inconclusive)
Outline: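 ARE-luc HepG2 cells carrying an Nrf2-responsive luciferase reporter were plated in medium with 1% dialyzed FBS, left 6 hr at 37 C to attach, then exposed to compound for 16 hr. Luciferase luminescence was read after ONE-Glo addition.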

[11] = qHTS assay for small molecule agonists of the antioxidant response element (ARE) signaling pathway measured by Nrf2-dependant transcriptional activity - cell viability counter screen (AID 720653; active means well fitted curve in the direction sought with a large enough effect in the repeat runs; an effect the other way counts as inactive or inconclusive); conditions: ARE-bla HepG2 viability, CellTiter-Glo ATP luminescence, 16 h; active compounds read low
Outline: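 ARE-bla HepG2 cells (2,000/well) rested 5 hrs at 37C/5% CO2, then exposed to compounds in DMSO for 16 hrs. Viability was read in the same wells as intracellular ATP by luminescence, 30 min at room temperature after reagent addition.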

[12] = target: T1, Hexokinase-4 (Homo sapiens) + Glucokinase regulatory protein (Homo sapiens) (UniProt P35557+Q14397); test: qHTS assay for inhibitors of recombinant human GCK-GKRP interaction: Diaphorase-coupled assay (AID 743205)
T1 sequence (P35557 whole entry, looked up): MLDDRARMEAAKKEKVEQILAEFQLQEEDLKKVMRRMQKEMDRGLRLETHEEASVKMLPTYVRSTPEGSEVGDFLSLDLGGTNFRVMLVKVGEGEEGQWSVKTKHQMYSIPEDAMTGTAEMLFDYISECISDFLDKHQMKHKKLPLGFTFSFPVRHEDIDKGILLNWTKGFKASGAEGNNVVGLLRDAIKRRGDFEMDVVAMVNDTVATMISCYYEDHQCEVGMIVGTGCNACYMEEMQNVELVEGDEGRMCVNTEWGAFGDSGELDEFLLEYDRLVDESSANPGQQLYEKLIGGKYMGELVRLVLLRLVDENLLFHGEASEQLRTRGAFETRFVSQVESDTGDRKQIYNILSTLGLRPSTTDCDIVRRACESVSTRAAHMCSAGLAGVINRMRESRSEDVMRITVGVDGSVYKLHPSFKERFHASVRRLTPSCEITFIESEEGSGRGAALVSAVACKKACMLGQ
T1 sequence (Q14397 whole entry, looked up): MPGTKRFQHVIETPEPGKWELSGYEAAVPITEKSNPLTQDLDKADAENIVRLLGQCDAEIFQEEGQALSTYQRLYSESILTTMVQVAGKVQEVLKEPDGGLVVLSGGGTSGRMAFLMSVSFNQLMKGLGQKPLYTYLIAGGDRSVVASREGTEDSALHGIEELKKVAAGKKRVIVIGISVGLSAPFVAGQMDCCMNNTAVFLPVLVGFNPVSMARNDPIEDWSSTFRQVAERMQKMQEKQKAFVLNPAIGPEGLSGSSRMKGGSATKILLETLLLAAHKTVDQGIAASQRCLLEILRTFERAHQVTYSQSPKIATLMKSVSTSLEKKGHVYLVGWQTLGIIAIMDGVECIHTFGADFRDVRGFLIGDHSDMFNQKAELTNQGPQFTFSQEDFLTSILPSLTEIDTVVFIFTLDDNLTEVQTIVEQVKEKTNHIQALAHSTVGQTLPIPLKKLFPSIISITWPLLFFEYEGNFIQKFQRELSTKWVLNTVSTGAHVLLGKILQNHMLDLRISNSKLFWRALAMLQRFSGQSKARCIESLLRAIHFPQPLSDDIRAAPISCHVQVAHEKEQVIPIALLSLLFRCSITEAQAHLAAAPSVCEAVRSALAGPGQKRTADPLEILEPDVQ
Outline: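 Signal derives from resorufin generated by diaphorase, linked to GCK turnover of glucose (5 mM) and ATP (0.4 mM). Enzyme complex was added after a 20-minute compound preincubation and monitored for 30 minutes.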

[13] = target: T1, Hexokinase-4 (Homo sapiens) + Glucokinase regulatory protein (Homo sapiens); test: qHTS assay for inhibitors of recombinant human GCK-GKRP interaction: ADP-Glo assay (AID 743206)
Outline: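 GST-GCK and FLAG-GKRP (15 nM each in the dispensed mix, with 2 uM S6P) react with 0.4 mM ATP and 5 mM glucose (final) in Hepes pH 7.6 for 60 min at room temperature. ADP is measured by ADP-Glo luminescence.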

[14] = target: Tumor necrosis factor (Homo sapiens) (UniProt P01375); test: qHTS assay to identify small molecules that stimulate Tumor Necrosis Factor-alpha (TNF-alpha) secretion (AID 651757; active means well fitted curve in the direction sought with a large enough effect in the signal ratio; the % refers to the signal ratio)
Chain of Tumor necrosis factor (Homo sapiens) (P01375 whole entry, looked up): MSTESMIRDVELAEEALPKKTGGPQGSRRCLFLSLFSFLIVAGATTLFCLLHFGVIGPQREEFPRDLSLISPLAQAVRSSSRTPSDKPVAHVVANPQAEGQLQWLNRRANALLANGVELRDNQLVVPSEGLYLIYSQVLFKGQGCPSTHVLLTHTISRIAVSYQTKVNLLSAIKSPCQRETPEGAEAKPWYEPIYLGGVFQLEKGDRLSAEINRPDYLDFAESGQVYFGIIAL
Outline: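 THP-1 cells (3000/well) exposed to compounds 17 hrs at 37 C. Secreted TNF-alpha detected by HTRF with cryptate- and XL665-labeled anti-TNF-alpha antibodies after 3 hr at room temperature.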

[15] = target: Nuclear receptor ROR-gamma (Homo sapiens) (UniProt P51449); test: qHTS assay for small molecule antagonists of the retinoid-related orphan receptor gamma (ROR-gamma) signaling pathway (AID 651802);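 further: luciferase reporter luminescence driven by ROR response element; series mostly up to about 92 µM; nearly all actives have a fitted effect of over 60% in size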
Chain of Nuclear receptor ROR-gamma (Homo sapiens) (P51449 whole entry, looked up): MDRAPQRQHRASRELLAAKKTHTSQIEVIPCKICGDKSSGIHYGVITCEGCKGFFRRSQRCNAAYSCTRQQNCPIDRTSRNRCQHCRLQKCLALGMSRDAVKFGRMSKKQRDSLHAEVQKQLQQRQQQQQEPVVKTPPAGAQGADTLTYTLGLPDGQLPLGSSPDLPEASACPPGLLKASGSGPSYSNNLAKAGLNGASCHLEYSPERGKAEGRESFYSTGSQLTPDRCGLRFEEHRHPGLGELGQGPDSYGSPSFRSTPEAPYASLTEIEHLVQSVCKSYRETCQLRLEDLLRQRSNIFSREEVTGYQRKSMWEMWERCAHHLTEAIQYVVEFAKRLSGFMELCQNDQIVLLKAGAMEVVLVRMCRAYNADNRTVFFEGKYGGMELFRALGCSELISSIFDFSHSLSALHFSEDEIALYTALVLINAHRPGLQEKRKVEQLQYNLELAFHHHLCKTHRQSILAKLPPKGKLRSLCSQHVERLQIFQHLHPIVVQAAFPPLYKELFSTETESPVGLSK
Outline: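 CHO cells with TET-inducible ROR-gamma and RORE-luciferase reporter, dosed then doxycycline-induced. After 16 h at 37C, One-Glo luminescence read; decreased signal indicates antagonism.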

[16] = qHTS assay for small molecule antagonists of the retinoid-related orphan receptor gamma (ROR-gamma) signaling pathway - cell viability counter screen (AID 720652; active means well fitted curve in the direction sought with a large enough effect in the repeat runs; an effect the other way counts as inactive or inconclusive;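 further: series mostly up to about 92 µM; compound exposure lasted 16 hr before ATP read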)
Outline: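 CHO cells carrying TET-inducible ROR and RORE-luciferase reporter, plated 5 hr, then dosed with compound plus doxycycline. After 16 hr at 37 C, viability read as intracellular ATP by CellTiter-Glo luminescence.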

[17] = qHTS assay for small molecule disruptors of the mitochondrial membrane potential - 1 hr assay (AID 651754; calls by dose curve; further: nearly all actives have a fitted effect of over 35% in size)
Outline: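 HepG2 cells, attached overnight, were exposed to compound for 1 hr at 37C, then stained 30 min with a potentiometric dye. Ratio of red aggregate (590nm) to green monomer (535nm) fluorescence reports membrane potential; collapse shifts signal toward green.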

[18] = qHTS assay for small molecule disruptors of the mitochondrial membrane potential - 5 hr assay (AID 651755; calls by dose curve; further: nearly all actives have a fitted effect of over 40% in size)
Outline: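 HepG2 cells, attached overnight at 37C, were exposed to compound or DMSO for 5 hr at 37C, 5% CO2. Mito-MPS dye was then added for 30 min, and fluorescence read at 490/535 nm (monomers) and 540/590 nm (aggregates).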

[19] = target: T1, Hexokinase-4 (Homo sapiens) + Glucokinase regulatory protein (Homo sapiens); test: qHTS assay for inhibitors of recombinant human GCK-GKRP interaction: HTRF assay (AID 743207)
Outline: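 Titration screening format: recombinant GST-GCK and FLAG-GKRP at 5 nM, S6P at 2 uM, labelled anti-tag antibodies, 60 min at RT, dual-wavelength HTRF readout.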

[20] = qHTS assay to identify small molecules that stimulate interleukin-8 (IL-8) secretion (AID 651758; active means well fitted activation curve with a large enough effect in the signal ratio; the % refers to the signal ratio)
Outline: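 THP-1, 2000 cells/well; cpd 16 h, 37 C; add cryptate + XL665 anti-IL-8 Abs; RT 1-3 h; TR-FRET read.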

Compound: Nc1nccc(-c2ccc3noc(-c4ccc(Cl)cc4)c3c2)n1
- Potency [1]: inactive
- outcome [2]: inactive

Compound: Cc1ccccc1C(OCCN(C)C)c1ccccc1 (stereo not given)
- activation [3]: 2.9%
- activation [4]: 0.382%
- max response [5]: -4.12%
- outcome [6]: inactive
- outcome [7]: inactive
- Potency [8]: inactive
- outcome [9]: inactive
- outcome [10]: inactive
- max response [11]: -8.13%
- outcome [12]: inactive
- outcome [13]: inactive

Compound: COc1ccc2c3n(c(=NC(=O)c4cccnc4)nc2c1OC)CCN3
- Potency [1]: inactive
- outcome [2]: inactive

Compound: CN(C)c1ccc(Nc2nc(N)n(C(=O)c3c(F)cccc3F)n2)cc1
- Potency [1]: 0.772 µM (active)
- outcome [2]: inactive

Compound: CN[C@@H](C)C(=O)N[C@H]1CCCC[C@H]2CC[C@@H](C(=O)N[C@@H](c3ccccc3)c3cn(CCCCc4ccc(CCCCn5cc([C@@H](NC(=O)[C@@H]6CC[C@@H]7CCCC[C@H](NC(=O)[C@H](C)NC)C(=O)N76)c6ccccc6)nn5)cc4)nn3)N2C1=O
- Potency [1]: inactive
- outcome [2]: inactive

Compound: COc1ccc(-c2ccc3c(N4CCOC[C@H]4C)nc(N4CCOC[C@H]4C)nc3n2)cc1CO
- Potency [1]: inactive
- outcome [2]: inactive

Compound: Cc1[nH]c(=O)c(C#N)cc1-c1ccncc1
- activation [3]: -0.647%
- activation [4]: 0.896%
- max response [5]: 0.228%
- outcome [6]: inactive; inhibitor; fitted 5.3582 uM
- outcome [7]: inactive
- outcome [9]: inactive
- outcome [10]: inactive
- max response [11]: 11.3%
- outcome [12]: inactive
- outcome [13]: inactive

Compound: Cc1c(C)c2c(c(C)c1O)CCC(C)(COc1ccc(CC3SC(=O)NC3=O)cc1)O2 (stereo not given)
- activation [3]: -3.91%
- activation [4]: 5.68%
- max response [5]: 1.07%
- Potency [1]: inactive
- outcome [2]: inactive
- outcome [10]: inactive
- max response [11]: 5.17%

Compound: Cc1ccccc1C(C(=O)NC1CCCC1)N(C(=O)Cn1cnc2ccccc21)c1cccc(F)c1 (stereo not given)
- Potency [1]: inactive
- outcome [2]: inactive

Compound: NC(=O)c1cnccn1
- activation [3]: -0.539% and -2.05%
- outcome [14]: inactive
- activation [4]: -0.771% and 0.812%
- max response [5]: -0.88% and -1.97%
- outcome [15]: inactive
- outcome [6]: inactive
- outcome [7]: inactive
- outcome [9]: inactive
- outcome [10]: inactive
- outcome [16]: inactive
- max response [11]: 6.82% and 7.56%
- outcome [12]: inactive
- outcome [13]: inactive

Compound: CC(=O)Oc1ccccc1C(=O)O
- activation [3]: -1.39% and 0.118% and -2.43%
- outcome [17]: inactive
- outcome [18]: inactive
- outcome [14]: inactive
- activation [4]: 0.977% and -1.01% and -0.15%
- max response [5]: -3.17% and 6.24% and -1.09%
- outcome [15]: inactive
- outcome [6]: inactive
- outcome [7]: inactive
- outcome [9]: inactive
- outcome [10]: inactive
- outcome [16]: inactive
- max response [11]: -2.6% and -0.828% and 18.8%
- outcome [12]: inactive
- outcome [13]: inactive

Compound: NC[C@H](O)c1ccc(O)c(O)c1
- activation [4]: 0.207%
- max response [5]: -1.8%
- outcome [6]: inactive
- outcome [10]: inactive
- max response [11]: -7.71%
- outcome [12]: inactive
- outcome [13]: inactive
- outcome [19]: inactive

Compound: CCCC(CCC)C(=O)O
- activation [3]: 0.312% and -3.31% and -0.945%
- outcome [14]: inactive
- outcome [20]: inactive
- outcome [6]: inactive
- outcome [7]: inactive
- outcome [10]: inactive
- outcome [16]: inactive
- max response [11]: -3.17% and -14.3% and -4.27%

Compound: CC(c1cc2ccccc2s1)N(O)C(N)=O (stereo not given)
- Potency [1]: inactive
- outcome [2]: inactive

Compound: COc1ccccc1-c1cccc(-c2c(O)c3cc(C#N)c(Cl)cc3[nH]c2=O)c1
- Potency [1]: inactive
- outcome [2]: inactive

Compound: Cc1ccc(-n2nc(C(C)(C)C)cc2NC(=O)Nc2ccc(OCCN3CCOCC3)c3ccccc23)cc1
- outcome [2]: inactive

Compound: O=C(NOC[C@H](O)CO)c1ccc(F)c(F)c1Nc1ccc(I)cc1F
- Potency [1]: inactive
- outcome [2]: inactive

Compound: COc1cc(Oc2ccnc3cc(OC)c(OC)cc23)ccc1NC(=O)NC(C)c1nccs1 (stereo not given)
- outcome [2]: inactive

Compound: N#Cc1ccc(C(c2ccc(C#N)cc2)n2cncn2)cc1
- Potency [1]: inactive
- outcome [2]: inactive

Compound: Cc1oncc1C(=O)Nc1ccc(C(F)(F)F)cc1
- Potency [1]: inactive
- outcome [2]: inactive
- outcome [12]: inactive
- outcome [13]: inactive

Compound: CC1(C)SCCN(S(=O)(=O)c2ccc(OCC#CCO)cc2)[C@@H]1C(=O)NO
- Potency [1]: inactive
- outcome [2]: inactive

Compound: N#CC[C@H](C1CCCC1)n1cc(-c2ncnc3[nH]ccc23)cn1
- outcome [2]: inactive

Compound: COc1cc(Nc2ncc3c(n2)-c2ccc(Cl)cc2C(c2c(F)cccc2OC)=NC3)ccc1C(=O)O
- Potency [1]: 0.0218 µM (active)
- outcome [2]: inactive

Compound: COc1ccc(-c2c(-c3ccc(O)cc3O)n[nH]c2C)cc1
- Potency [1]: 8.67 µM (active)
- outcome [2]: inactive

Compound: Cc1[nH]c(=O)c(C#N)cc1-c1ccc2nccn2c1
- Potency [1]: inactive
- outcome [2]: inactive
- outcome [6]: inactive
- outcome [7]: inactive
- outcome [9]: inactive
- outcome [12]: inactive
- outcome [13]: inactive

Compound: O=C(Nc1ccc(F)c(C(F)(F)F)c1)Nc1nnc(-c2ccncc2)s1
- Potency [1]: inactive
- outcome [2]: inactive

Compound: CCn1c(-c2nonc2N)nc2c(C#CC(C)(C)O)ncc(OC[C@H]3CCCNC3)c21
- outcome [2]: inactive
